Screening results (PubChem)
Autofluor counter = flagged as autofluorescent in microsphere protease counterscreen; compound autofluorescence counterscreen, microsphere flow cytometry; hits give high values; fluorescence intensity (concentration not given with the values); actives 3.1% (n = 360,000); AID 624483; in the data active = fluorescence intensity above about 16000; inconclusive = no clear call, values can overlap the other calls
BoNT A protease = blocks Botulinum neurotoxin A light chain protease. multiplex microsphere protease substrate cleavage, flow cytometry. inhibition, % at 10 µM. actives 0.17% (n = 360,000). AID 588499; note: plate controls were buffer without enzyme for full effect and enzyme alone for no effect
Anthrax LF prot = anthrax lethal factor protease inhibition; P15917; multiplex microsphere protease cleavage assay, LF; inhibition, % at 10 µM; actives 0.12% (n = 360,000); note: plate controls were buffer without enzyme for full effect and enzyme alone for no effect
Target sequence (P15917 whole entry, looked up): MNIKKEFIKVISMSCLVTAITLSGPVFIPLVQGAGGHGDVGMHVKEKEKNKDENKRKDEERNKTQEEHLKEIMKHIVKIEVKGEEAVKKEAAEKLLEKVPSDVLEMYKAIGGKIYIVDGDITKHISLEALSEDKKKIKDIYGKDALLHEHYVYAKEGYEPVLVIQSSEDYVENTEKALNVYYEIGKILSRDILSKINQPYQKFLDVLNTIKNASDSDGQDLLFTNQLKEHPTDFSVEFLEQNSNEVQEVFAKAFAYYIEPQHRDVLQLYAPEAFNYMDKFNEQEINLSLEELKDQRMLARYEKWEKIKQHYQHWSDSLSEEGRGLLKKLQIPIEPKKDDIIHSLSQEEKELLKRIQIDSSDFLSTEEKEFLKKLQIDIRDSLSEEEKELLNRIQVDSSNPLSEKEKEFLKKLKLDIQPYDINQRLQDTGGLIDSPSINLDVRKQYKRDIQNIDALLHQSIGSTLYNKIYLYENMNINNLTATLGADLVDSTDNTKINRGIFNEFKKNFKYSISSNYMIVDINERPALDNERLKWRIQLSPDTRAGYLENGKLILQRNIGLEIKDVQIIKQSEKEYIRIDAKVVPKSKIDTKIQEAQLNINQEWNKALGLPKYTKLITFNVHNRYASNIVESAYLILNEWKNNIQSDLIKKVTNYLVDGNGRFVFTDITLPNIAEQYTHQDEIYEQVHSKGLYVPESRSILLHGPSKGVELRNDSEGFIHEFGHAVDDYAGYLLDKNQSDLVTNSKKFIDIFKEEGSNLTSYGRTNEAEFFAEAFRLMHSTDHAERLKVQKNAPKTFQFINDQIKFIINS
BoNT-F LC inh = BoNT F light chain protease inhibition; Multiplex microsphere protease cleavage assay, flow cytometry; AID 588497; inhibition, % at 10 µM; actives 0.22% (n = 360,000); in the data active = inhibition above about 35%, passing the limit was not always enough; inconclusive = no clear call, values can overlap the other calls; note: plate controls were buffer without enzyme for full effect and enzyme alone for no effect
SARS 3CLpro inh = SARS-CoV 3CLpro protease inhibition; P0C6X7; recombinant SARS-CoV 3CLpro, quenched FRET peptide cleavage; inhibition, % at 6 µM; actives 0.14% (n = 290,000); AID 1706; in the data active = inhibition above about 12%
Numbers without * were called inactive; ? = inconclusive; . = no result given. Most compounds without a hit are left out; they make up all but 3.5% or so of the library. Cut-off read from the data, not from the text of the source, unless noted: active = inhibition above about 30%; inconclusive = no clear call, values can overlap the other calls; inactive = below that.

SMILES	Autofluor counter	BoNT A protease	Anthrax LF prot	BoNT-F LC inh	SARS 3CLpro inh
Cc1ccc(N2CC(C(=O)Nc3nnc(C(C)C)s3)CC2=O)cc1 (centres undefined)	22336*	1.2	2.3	1.6	0.9
Cc1cccc(NCN2C(=O)C3C4C=CC(C4)C3C2=O)c1 (centres undefined)	12656	1.1	-0.4	1.3	-3.0
NC(=O)c1nccc2ccccc12	3505	0.2	6.4	9.1	.
Cc1ccc(-n2nc3c(c2NC(=O)c2cccs2)CS(=O)(=O)C3)cc1C	5086	2.6	0.7	6.4	1.4
CC(=O)Nc1cccc(Oc2cnc3ccccc3n2)c1	18766*	2.7	-16.0	2.2	-0.5
Cc1cc(Cl)ccc1OCC(=O)N1C(C)CCCC1C (centres undefined)	24242*	-3.5	-6.6	-4.3	3.2
COC(=O)c1[nH]c2cc(C)ccc2c1NC(=O)CN1CCOCC1	5493	-0.7	-2.9	-0.9	5.0
COc1ccc(C(=O)CC2OC(=O)c3ccccc32)cc1OC (centres undefined)	21822*	?	-1.5	-0.3	-2.0
CC1(C(=O)NC2CCCCC2)CCC(=O)N1CC(F)(F)F (centres undefined)	5763	0.9	5.3	4.7	.
CC1(C)C(c2ccccc2)=NC(c2ccc(F)cc2)N1O (centres undefined)	7918	0.5	-3.8	-0.4	-4.7
CC(=O)c1ccc(NS(=O)(=O)c2ccc(N)cc2)cc1	2094	-0.7	-0.5	-2.8	-1.1
Cc1nc(-n2nnc3ccccc32)c2c3c(sc2n1)CCCC3	10359	0.7	-4.4	2.0	1.3
COc1ccc(N2CCN(C(=O)CN=C3NS(=O)(=O)C(c4ccc(C)cc4)=C3C)CC2)cc1	17288*	-2.8	-0.3	-1.0	3.1
COc1ccc(-c2ccc(-c3nnc(Cc4ccc(OC)c(OC)c4)o3)cc2)cc1	22185*	1.3	-5.0	3.6	-2.4
CCCn1c(SCC(=O)N2CCCC2)nc2c1c(=O)n(C)c(=O)n2C	22149*	?	-3.0	-0.9	-1.5
Cc1cccc(NC(=O)COC(=O)c2cccs2)c1C	3252	-0.9	-3.7	-14.4	6.0
Nn1c(SCC(=O)Nc2ccc3c(c2)OCCO3)nnc1-c1ccncc1	6751	-3.5	-3.7	-12.3	0.3
Nc1nnc(CSCc2cccc(Br)c2)s1	3322	-0.7	-3.3	-1.8	-3.2
O=C(Nc1ccc(S(=O)(=O)Nc2ncccn2)cc1)c1ccc(Br)s1	16878*	-2.4	-1.7	-5.1	3.9
CCc1ccc(N/C(SCc2ccccc2C)=C(/C#N)C(=O)NCc2ccco2)cc1	17346*	-1.7	-5.3	-3.5	9.7
CC1(C(=O)N2CCOCC2)CCCCC1	4118	-3.4	7.0	?	-1.6
CC(C)C(=O)NC(CC(=O)O)c1ccccc1 (centres undefined)	4556	-0.2	-0.8	-4.8	0.6
Cc1cc(C(=O)Nc2ccc3c(c2)OCCO3)c(C)o1	3938	-1.1	-3.2	-15.7	0.8
CN(c1ccccc1)C(c1ccc(F)cc1)c1nnnn1CC1CCCO1 (centres undefined)	16681*	-0.1	-0.7	-1.7	2.1
CC1(C)CC(=NNC(=O)c2n[nH]c3c2CCC3)CC(C)(C)N1	2077	2.8	-1.5	37.1*	-0.9
SMILES	Autofluor counter	BoNT A protease	Anthrax LF prot	BoNT-F LC inh	SARS 3CLpro inh
Cc1ccc(-c2csc(=S)n2CC(=O)OCC(=O)NC(C)C(C)C)cc1 (centres undefined)	16450*	0.5	-1.8	-0.4	6.7
COc1cc(C(=O)NCCC2=CCCCC2)cc(OC)c1OC	22928*	1.3	-0.3	4.1	4.1
CCCn1nc(-c2ccccc2)c2nc3ccccc3nc21	.	.	.	.	-1.7
Cc1ncc2c(c1OC(=O)c1ccccc1)COC(C)(C)OC2	23118*	?	-1.2	-3.6	0.4
Cc1sc(N)c(C#N)c1C	1997	0.2	-0.1	-1.9	-2.6
CCOC(=O)Cc1csc(NC(=O)c2csc(C)c2)n1	20408*	-1.4	0.7	-0.9	-0.7
CC(=O)c1ccccc1N(C(=O)Cn1nnc2ccccc21)C(C(=O)NCC1CCCO1)c1ccc(N2CCOCC2)cc1 (centres undefined)	3309	-1.7	-1.6	-3.4	5.0
CCCN1CCc2c(sc3nc(SCC)n(-c4ccc(OC)cc4)c(=O)c23)C1	4205	40.3*	28.9	11.3	0.6
COc1ccc(S(=O)(=O)N(C)C[C@@H]2OCc3cnnn3CCCC(=O)N([C@@H](C)CO)C[C@@H]2C)cc1	2981	0.0	-7.7	3.5	.
CCCCCCCCC(=O)NCCOc1ccc(OC)cc1	2569	-0.1	4.0	1.7	0.5
C=CCN(c1ccccc1)S(=O)(=O)c1cccc(C(=O)NCC(c2ccc(OC)cc2)N2CCCCC2)c1 (centres undefined)	6047	?	-8.1	2.8	.
CN1C(=O)CSc2ccc(NC(=O)NCc3ccccc3)cc21	2038	-0.6	0.8	-3.7	-2.0
Cc1ccc(-c2nn(C)c(=O)c3ccccc23)cc1S(=O)(=O)N1CCOCC1	25828*	-10.6	-7.3	-13.3	-1.2
COC(=O)c1ccsc1NC(=O)CN1CCN(Cc2ccc3c(c2)OCO3)CC1	21667*	1.8	-1.0	0.9	0.3
CCSc1nnc(NC(=O)c2csc3c2CCCC3)s1	22354*	0.2	-1.1	1.1	-1.8
Cn1c(=O)oc2cc(S(=O)(=O)N3CCCCC3)ccc21	4345	0.1	-4.6	7.8	-3.6
CC(=O)Nc1cc(-c2nn(CC(=O)N3CCCCC3)c(=O)c3ccccc23)ccc1N1CCOCC1	10719	0.1	-6.0	1.8	-4.9
Cc1ccc2nc(C)cc(C(=O)NC3CCCCCC3)c2c1	2914	-0.3	-7.7	1.5	.
COc1ccc(-c2noc(CCC(=O)NCCc3ccccc3)n2)cc1	3869	-1.8	-7.1	-8.9	1.0
CCn1c(COc2cccc(C)c2)nnc1SCC(=O)CC(=O)Nc1ccccc1OC	?	0.0	?	-6.4	7.0
COc1ccc(CCNC(=S)NC(=O)c2ccccc2)cc1OC	23568*	-1.0	-0.2	-0.3	1.0
COCCCn1c(SCC(=O)NC2CCCC2)nnc1-c1ccco1	20908*	-2.8	-0.6	-3.4	3.2
COc1ccc(C(=O)OCC(=O)Nc2ccc(OC(F)F)cc2)c(OC)c1	16151*	1.0	3.1	2.4	-1.1
CN(/N=C/c1cccnc1)C1=NS(=O)(=O)c2ccccc21	2369	0.2	-2.8	-0.3	0.4
CCOC(=O)n1c(=O)oc2cc(S(=O)(=O)N3CCCCC3)ccc21	23136*	-0.1	-0.5	1.1	0.0
SMILES	Autofluor counter	BoNT A protease	Anthrax LF prot	BoNT-F LC inh	SARS 3CLpro inh
CN(c1ccccc1)C(c1ccc(F)cc1)c1nnnn1C1CCCC1 (centres undefined)	23833*	?	-5.1	-8.4	1.9
CCOc1ccc(/C=C/[N+](=O)[O-])c2ccccc12	6477	47.0*	28.5	16.1	-1.8
CCOC(=O)c1nc(C)[nH]c1C(=O)OCC	22419*	?	-4.0	0.1	2.0
c1ccc(OCc2nn3c(-c4ccncc4)nnc3s2)cc1	21442*	-4.2	-1.0	-4.7	-1.4
COC(=O)c1ccc(S(=O)(=O)NCCSc2nnc3c4ccccc4n(C)c3n2)cc1	23909*	?	-0.5	-1.8	-6.5
O=C(NCc1ccc(F)cc1)c1cccc2c1C(=O)c1ccc(N3CCC(Cc4ccccc4)CC3)cc1S2(=O)=O	8272	19.4	33.1*	23.4	.
Cc1ccc(C)c(S(=O)(=O)NCc2cccnc2)c1	21139*	-1.6	-1.6	-4.1	-4.0
